Measured values from PubChem BioAssay.
A number with no mark means an inactive call. Activity calls are given as the source filed them.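 The calls were made as follows: active = growth inhibition above 50% at the single 2 µM test dose, taken to imply half-maximal potency below 2 µM; inactive = the rest.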

Assay: antimalarial activity against Dd2 strain (AID 2302);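 also: 0% = DMSO untreated growth and 100% = chloroquine plus artemisinin killed control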
Details: P. falciparum Dd2 in RBCs, LDH growth readout, 72 h; at 2 µM; stronger effect = higher value
For `O=C(Nc1ccc(-c2ccc(-c3nc4ccccc4[nH]3)cc2)cc1)Nc1ccc(Cl)c(Cl)c1`, the growth inhibition was 100% (active). With `O=C(Nc1cccc(Cl)c1)OC1CCCN2CCCCC12` (centres undefined) the growth inhibition was -4%. Work on `CCC(C)C(COC(=O)c1cc(OC)c(OC)c(OC)c1)N(C)CCN(C)C(COC(=O)c1cc(OC)c(OC)c(OC)c1)C(C)CC` (centres undefined) yielded a growth inhibition of 45%. For `COc1ccc(N2CCN(CCCCNCc3ccc(NC(=O)c4cc(Cl)cc(Cl)c4)cc3)CC2)c(OC)c1`, the growth inhibition was 99% (active). `O=C(C=Cc1ccc(Cl)c(Cl)c1)NCCCCCN1CCC(CCCNC(=O)/C=C/c2ccccc2)CC1` gave a growth inhibition of 33%. For `CCOc1ccc(CCCON2C(N)=NC(N)=NC2(C)C)cc1`, the growth inhibition was 93% (active). `CNCc1ccc(CN(C)c2nc(N)c3cc(OC)c(OC)cc3n2)cc1` gave a growth inhibition of 3%. For `COc1ccc2nccc([C@@H](O)CN3CCC(NCc4ccc5c(c4)NC(=O)C(C)S5)CC3)c2c1` (some centres undefined), the growth inhibition was 72% (active). In the case of `N#Cc1ccc2nc(-c3cc(-c4cccc(F)c4)cnc3N)[nH]c2c1`, the growth inhibition is reported as 93% (active). In the case of `O=C(Nc1ccc(S(=O)(=O)N2CCCC2)cc1)c1cc(-c2cccnc2)nc2ccc(Cl)cc12`, the growth inhibition is reported as 95% (active). With `Cn1nc2ccc3ccccc3c2nc1=N` the growth inhibition was 85% (active). `CN(CCc1ccccn1)Cc1ccc(-c2ccc(-c3nc4ccccc4[nH]3)s2)cc1` showed a growth inhibition of 48%. With `O=C(COc1ccccc1)NC1CCN(c2ccnc3cc(Cl)ccc23)C1` (centres undefined) the growth inhibition was 35%. With `O=C(Cc1ccc(Cl)cc1)Nc1cc(Cl)ccc1Cn1cnc(N2CCNCC2)cc1=O` the growth inhibition was 2%.
